Out of some 320,000 compounds screened, about 480 (0.15%) were called active. Not shown: some 1% with an inconclusive outcome. Cut-off read from the data, not from the text of the source: active = inhibition above about 26% (passing the limit was not always enough); inconclusive = no clear call, values can overlap the other calls. Many of the other results were omitted from the sample, so actives are more common in it than they were.
target: Histone deacetylase 3 (Homo sapiens) (UniProt O15379); experiment: HDAC3 deacetylase inhibitors, primary screen, biochemical, fluorescence, cell-free homogeneous (AID 2718); conditions: recombinant HDAC3, fluorogenic peptide/trypsin coupled, at 8.3 µM, stronger effect = higher value
Sequence (O15379 whole entry, looked up): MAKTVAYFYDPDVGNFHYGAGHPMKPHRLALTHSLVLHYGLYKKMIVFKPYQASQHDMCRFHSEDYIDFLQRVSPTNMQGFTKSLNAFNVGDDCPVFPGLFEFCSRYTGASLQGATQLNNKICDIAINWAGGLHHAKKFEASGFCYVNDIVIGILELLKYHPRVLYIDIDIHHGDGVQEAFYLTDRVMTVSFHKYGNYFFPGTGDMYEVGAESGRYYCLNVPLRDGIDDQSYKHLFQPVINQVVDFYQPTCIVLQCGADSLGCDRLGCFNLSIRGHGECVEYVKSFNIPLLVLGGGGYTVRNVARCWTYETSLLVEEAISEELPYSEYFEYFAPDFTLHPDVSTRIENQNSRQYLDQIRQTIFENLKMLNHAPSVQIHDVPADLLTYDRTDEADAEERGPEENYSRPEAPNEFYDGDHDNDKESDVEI

inhibition, inactive:
O=C(COc1ccc(F)cc1Br)NCC1COc2ccccc2O1 (centres undefined) -3.53%
Nc1ccc(N=Nc2ccccc2Cl)c(N)n1 14.3%
O=C(CCNC(=O)c1ccc(Br)cc1)NCC(c1ccco1)N1CCCCC1 (centres undefined) 2.98%
Clc1cccc(Cl)c1Cn1nnc(-c2cccs2)n1 -9.16%
C=CC[C@@H](CC(=O)N[C@H](CO)Cc1ccccc1)C(=O)N[C@H](C)COC(=O)[C@@H](CC=C)Cc1ccc(F)cc1 19.7%
CCCn1c(=O)c2c(C(F)(F)F)cc(-c3cccs3)nc2n(CCC)c1=O 1.67%
COc1cc(OC)c(NC(=O)C2CCCN2C(=O)OCc2ccccc2)cc1Cl (centres undefined) 2.9%
COc1ccc(-c2c(-c3cc(OC)cc(OC)c3)n(C)c3ccc(-c4ccn[nH]4)cc23)cc1 -1.8%
COc1ccc(S(=O)(=O)N(C)C[C@H]2Oc3c(NC(=O)Nc4ccc5c(c4)OCO5)cccc3C(=O)N([C@H](C)CO)C[C@@H]2C)cc1 0.282%
C[C@H](CO)N1C[C@H](C)[C@@H](CN(C)C(=O)Nc2ccc3c(c2)OCO3)Oc2c(cccc2N(C)C)C1=O -8.66%
COc1ccccc1-n1nnnc1SCC(=O)NC(=O)Cc1ccccc1 -1.86%
COCC(C)n1c(SCC(=O)NC2CCCCC2C)nc2ccccc2c1=O (centres undefined) 0.838%
O=C(Nc1ccccc1)O/N=C1/CCCc2occc21 -0.26%
CCN(CC)CCCNC(=S)N(CCO)Cc1cc2cc3c(cc2[nH]c1=O)OCO3 3.65%
CC(C)(C)OC(=O)C[C@@H]1C/C=C\C[C@@H](CC(=O)N[C@H](CO)Cc2ccccc2)C(=O)NC[C@@H](c2ccccc2)OC1=O -3.9%
COCCCNC(=O)CC1C[C@H](C(=O)N2CCCCC2)[C@@]2(CCc3ccccc3)c3[nH]c4ccccc4c3CCN2C1=O (some centres undefined) -3.31%
CC1(C)CC[C@@]2(C(=O)O)C(C1)C1=CCC3[C@@]4(C)CC[C@H](O)C(C)(C)C4CC[C@@]3(C)[C@]1(C)C[C@H]2O (some centres undefined) -0.0116%
O=C(OCC(=O)N1CCCCCC1)c1ccc(Cl)nc1 0.75%
CCN(C[C@H]1N[C@@](CC)(C(=O)OC)[C@H]2C(=O)N(Cc3ccccc3)C(=O)[C@@H]12)S(=O)(=O)c1ccc(C(F)(F)F)cc1 4.73%
CCNC(=S)N(CCN(CC)CC)Cc1cc2cc3c(cc2[nH]c1=O)OCCO3 -18.5%
COc1ccc(S(=O)(=O)N(C)C[C@@H]2Oc3ccc(NC(=O)Nc4c(C)noc4C)cc3C(=O)N([C@H](C)CO)C[C@@H]2C)cc1 -1.76%
CCC(CO)Oc1cc(NC(=O)c2cccc(F)c2)c2ncn(C(C)C)c2c1 (centres undefined) -0.176%
Nn1c(SCC(=O)Nc2ccc3c(c2)CCC3)nnc1C1CC1 1.79%
O=C(N/N=C\c1ccc(-c2ccc(Cl)c(Cl)c2)o1)C(=O)N1CCCC1 -2.85%
C=C(Br)CN1CCN(CC(=C)Br)CC1 -3.73%
COc1ccc(C(=O)n2nc(-c3ccc(Cl)cc3)nc2N)cc1OC 13.1%
CCCCOc1ccc(N(CC(=O)NCC2CCCO2)C(=O)CCC(=O)Nc2cc(C)ccn2)cc1 (centres undefined) 1.38%
CCOC(=O)C1CCN(CC(=O)Nc2ccc(OC)c(S(=O)(=O)N3CCCCC3)c2)CC1 4.01%
CN(C(=O)c1cccc(NC(=O)C2CCN(C(=O)OC(C)(C)C)CC2)c1)C1CCC1 -2.89%
Cc1ccc(C(=O)N2CCC(n3nccc3NC(=O)Nc3cccc(F)c3)CC2)cn1 4.68%
COc1ccc(C(=O)NCc2ccccc2C)cc1S(=O)(=O)NC1CCCC1 2.42%
Cc1ccsc1C(=O)NNC(=O)COc1ccc(Br)cc1 -2.82%
O=C(COC(=O)CCCNC(=O)c1ccc(Cl)cc1)Nc1cc(Cl)ccc1Cl -2.2%
CSc1ncccc1C(=O)NCC(c1ccco1)N1CCCCC1 (centres undefined) -0.371%
O=C(Cc1ccccc1)Nc1c(Cl)ccc2nsnc12 2.55%
C=CC[C@@H](CC(=O)N[C@@H](CO)Cc1ccccc1)C(=O)N[C@H](COC(=O)[C@H](CC=C)CC(=O)OC(C)(C)C)Cc1ccccc1 7.81%
C=CCC[C@H](Cc1ccc(F)cc1)C(=O)OC[C@@H](Cc1c[nH]c2ccccc12)NC(=O)[C@H](CC=C)CC(=O)N[C@H](CO)Cc1ccccc1 6.12%
O=C(NCc1ccccc1)C1=C[C@@H](c2ccc(C(F)(F)F)cc2)C[C@@H](OCc2ccc(CO)cc2)O1 21.1%
O=C(CCNC(=O)c1ccccc1)NN=Cc1ccc(Br)o1 4.25%
O=C(COC(=O)c1ccc(Br)o1)NC12CC3CC(CC(C3)C1)C2 -3.01%
C=CC[C@@H](CC(=O)N[C@@H](CO)Cc1ccccc1)C(=O)NCCOC(=O)[C@@H](CC=C)CC(=O)OC(C)(C)C 0.71%
C=CCC[C@@H](Cc1ccc(F)cc1)C(=O)OC[C@@H](C)NC(=O)[C@H](CC=C)CC(=O)N(CCO)Cc1ccccc1 2.58%
CC1=CCC2C(=O)N(c3cccc(C(=O)NC(C)c4ccccc4)c3)C(=O)C2C1 (centres undefined) -6.38%
CN(C)C(=O)c1cccn(Cc2cccc(C(F)(F)F)c2)c1=O 0.89%
O=C(COC(=O)c1cc[n+]([O-])cc1)Nc1ccc(Cl)c(C(F)(F)F)c1 -1.85%
CC(C)CC1(C)NC(=O)N(CC(=O)Nc2ccc3c(c2)OCCO3)C1=O (centres undefined) 0.72%
COc1cccc(N2CC(NS(=O)(=O)c3cccs3)CC2=O)c1 (centres undefined) -2.66%
CCOc1ccc(-n2c(N)c(C(=O)NCC3CCCO3)sc2=S)cc1 (centres undefined) 3.4%
COCCNC(=O)CCCN1C(=O)c2ccccc2Sc2ncccc21 2.45%
O=C(OCC(=O)N1CCCCCC1)c1ccc(Br)c(S(=O)(=O)N2CCOCC2)c1 -0.213%
Cc1cc2c(cc1C)N(C(=O)CN1C(=O)c3ccccc3C1=O)C(C)(C)c1ssc(=S)c1-2 -10.7%
C=C(C)COc1ccc(-c2ncncc2-c2ccc(OC)cc2)c(O)c1 4.53%
O=C(Cn1c(N2CCN(C/C=C/c3ccccc3)CC2)nc2ccccc21)c1ccccc1 11.7%
Cc1nc2ccc(NC(=O)c3cccc(S(=O)(=O)N4CCOCC4)c3)cc2s1 -5.18%
Cc1nn(C)c(C)c1CN(C(=O)CCc1nnc(Cc2c[nH]c3ccccc23)o1)C(C)C -1.72%
C#CCOCCOCCOCCNc1nc(N2CCN(C(=O)CCCCCCCCCCNC(=O)[C@H](CCCCN)n3cc(C)nn3)CC2)nc(N2CCN(C(=O)CCCCCCCCCCNC(=O)[C@H](CO)n3cc(CCCSC)nn3)CC2)n1 17.4%
Cc1cccc(NC(=O)c2ccc(S(=O)(=O)N(C)c3ccccc3)cc2)n1 2.21%
CCOc1cc2c(cc1OCC)C(C(=O)O)C(c1ccc(OC)c(O)c1)N(C)C2=O (centres undefined) -1.3%
Cc1ccc(NC(=O)Cc2nc(COC(=O)C(C)NS(=O)(=O)c3ccc(C)cc3)cs2)cc1 (centres undefined) 1.23%
Cc1nc(CC(=O)NNS(=O)(=O)c2ccc(F)c(Cl)c2)cs1 -5.91%
COc1cc(OC)cc(C(=O)NCC(=O)OCC(=O)NC(C)CCc2ccccc2)c1 (centres undefined) -5.18%
COc1ccccc1NS(=O)(=O)c1ccc(C)c(C(=O)NNC(=O)c2csc(N3CCOCC3)n2)c1 -8.84%
COc1ccc(-c2n[nH]c(C)c2-c2ccccc2OC)c(O)c1 -1.09%
Fc1ccccc1-c1cc2cc3c(cc2cn1)OCO3 0.895%
CCOc1ccc(NS(=O)(=O)c2cc(C)c(C)cc2C)cc1 2.58%
COc1ccccc1C(=O)NCC(=O)OCC(=O)NNC(=O)c1ccc(Br)cc1 -9.69%
O=C(Nc1nnc(-c2ccccc2)o1)c1cccc(S(=O)(=O)N2CCOCC2)c1 -1.1%
COc1cc(NC(=O)CN2C(=O)NC(C)(c3ccc(OC(F)F)cc3)C2=O)cc(OC)c1OC (centres undefined) 5.68%
O=C(COC(=O)c1ccco1)Nc1ccc(Cl)cn1 0.924%
Cc1cc(C)n(C(=O)CCNC(=O)c2ccccc2Cl)n1 -13.4%
COc1ccc(N2C(=O)C(CC(=O)Nc3ccc(F)cc3)N(CCc3cccs3)C2=O)cc1 (centres undefined) -0.706%
C=CC[C@@H](CC(=O)NCCO)C(=O)N[C@H](C)COC(=O)[C@@H](CC=C)CC(=O)OC(C)(C)C -0.677%
O=C(COC(=O)c1cccnc1Cl)NC12CC3CC(CC(C3)C1)C2 -0.423%
Cc1ccccc1N/C(SCc1ccc(Cl)cc1)=C(/C#N)C(N)=O 15.5%
NC[C@H](Cc1ccccc1)NCCc1cc(C(F)(F)F)cc(C(F)(F)F)c1 3.54%

inhibition, active:
C#CCOCCOCCOCCNc1nc(N2CCN(C(=O)CCCCCCCCCCNC(=O)[C@H]([C@@H](C)CC)n3cc(CCCCN=C(N)N)nn3)CC2)nc(N2CCN(C(=O)CCCCCCCCCCNC(=O)[C@H](CO)n3cc(CCCSC)nn3)CC2)n1 65%
COc1ccc(C(=O)n2nc(C)c(Br)c2C)cc1OC 38.4%
C=CCC[C@H](Cc1ccc(F)cc1)C(=O)OC[C@@H](NC(=O)[C@@H](CC=C)CC(=O)N[C@H](CO)Cc1ccccc1)C(C)(C)C 41.7%
CCCCCCCCCCOC(=O)Cn1c(COc2ccc(C)cc2)[n+](C)c2ccccc21 36.3%
C=CCC[C@@H](Cc1ccc(F)cc1)C(=O)OC[C@H](Cc1c[nH]c2ccccc12)NC(=O)[C@@H](CC=C)CC(=O)N(CCO)Cc1ccccc1 41.9%
C=CCC[C@H](Cc1ccc(F)cc1)C(=O)OC[C@H](C)NC(=O)[C@H](CC=C)CC(=O)N(CCO)Cc1ccccc1 30.2%
CCCCCCC(=O)N(O)C1CC(=O)N(c2ccccc2)C1=O (centres undefined) 78.3%
COc1cc(C2CC(=O)N3CN(Cc4ccccc4)CSC3=C2C#N)ccc1OCc1ccccc1 (centres undefined) 33.1%
COc1cccc(NC(=O)C2c3cc(OC)c(OC)cc3C(=O)N(C)C2c2cccnc2)c1 (centres undefined) 35.6%
